Experimental findings from publication PMC4336329 (PLoS ONE, 2015) are described below.

The whole screen tested about 310,000 compounds, of which about 14,000 (4.5%) showed an effect of 50% or more. The effect is printed as a negative number. This is one part of a sample in which strong results are shown more often than they occur.
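Note: peak tail current of the secondary pulse compared with the same well before compound.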

In this assay the target is human ether-à-go-go-related gene (hERG) potassium channel (human, UniProt Q12809). Description: primary screen, population patch clamp on CHO cells stably expressing hERG; higher = less effect of the substance.
human ether-à-go-go-related gene (hERG) potassium channel, sequence (Q12809 whole entry, looked up): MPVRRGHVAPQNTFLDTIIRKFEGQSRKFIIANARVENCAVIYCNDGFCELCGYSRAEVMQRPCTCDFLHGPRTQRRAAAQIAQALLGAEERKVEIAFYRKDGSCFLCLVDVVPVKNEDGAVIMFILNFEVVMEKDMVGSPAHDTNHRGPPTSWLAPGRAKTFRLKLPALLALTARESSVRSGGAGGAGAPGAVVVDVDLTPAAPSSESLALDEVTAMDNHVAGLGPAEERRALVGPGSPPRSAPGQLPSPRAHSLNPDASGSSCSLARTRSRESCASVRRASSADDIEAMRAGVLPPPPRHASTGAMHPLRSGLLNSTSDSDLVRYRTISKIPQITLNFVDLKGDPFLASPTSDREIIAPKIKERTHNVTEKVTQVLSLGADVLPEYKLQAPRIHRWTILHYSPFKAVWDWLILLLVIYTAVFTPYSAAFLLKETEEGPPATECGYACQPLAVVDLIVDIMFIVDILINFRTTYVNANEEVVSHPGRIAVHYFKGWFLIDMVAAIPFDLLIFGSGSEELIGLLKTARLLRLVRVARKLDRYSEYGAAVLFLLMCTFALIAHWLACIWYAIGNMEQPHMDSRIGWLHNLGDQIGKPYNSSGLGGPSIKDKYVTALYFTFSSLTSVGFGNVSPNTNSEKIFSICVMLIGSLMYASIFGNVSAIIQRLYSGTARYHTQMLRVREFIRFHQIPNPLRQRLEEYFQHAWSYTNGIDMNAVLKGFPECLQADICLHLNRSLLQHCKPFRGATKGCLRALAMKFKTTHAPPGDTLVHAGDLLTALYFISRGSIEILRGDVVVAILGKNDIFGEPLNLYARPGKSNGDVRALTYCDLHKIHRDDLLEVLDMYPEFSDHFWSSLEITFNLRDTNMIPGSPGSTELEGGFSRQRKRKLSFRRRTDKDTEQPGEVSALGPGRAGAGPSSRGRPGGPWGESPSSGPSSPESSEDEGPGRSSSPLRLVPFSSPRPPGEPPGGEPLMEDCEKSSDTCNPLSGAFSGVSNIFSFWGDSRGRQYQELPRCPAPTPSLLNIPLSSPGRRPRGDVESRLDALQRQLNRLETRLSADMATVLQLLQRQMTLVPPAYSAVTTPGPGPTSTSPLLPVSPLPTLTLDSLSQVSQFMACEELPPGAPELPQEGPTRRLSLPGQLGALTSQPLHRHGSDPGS
In the case of `CCOC(=O)C1CCN(CCC(=O)Nc2ccc(F)cc2)CC1`, the “hERG current change (%, negative = inhibition) at 10uM” value is on record as -31%. Then `COC(=O)c1ccc(NC(=O)C2CCCN2S(=O)(=O)c2ccc(OC)cc2)cc1` (stereo not drawn), with -16.8%; and `O=C(CN(C(=O)CCC(=O)Nc1ccccn1)c1ccc2c(c1)OCO2)NCc1ccc(F)cc1`, with 9.42%. Then `Cc1cccc(NC(=O)CSc2nnc(CNC(=O)c3ccco3)n2C)c1C`, with -17.3%; and `CCS(=O)(=O)c1nc(S(=O)(=O)c2ccc(C)cc2)c(NCCCn2ccnc2)s1`, with -26.5%. Then `NNC(=O)c1oc2nc(-c3ccccc3)cc(-c3ccco3)c2c1N`, with 0.558%. Regarding `CC12CCC(=O)N1C(C(=O)Nc1ccccc1N1CCCCC1)CS2` (stereo not drawn), the “hERG current change (%, negative = inhibition) at 10uM” value was -15.9%. In the case of `COc1ccc(/C=c2\sc3nc(=O)c(C)nn3c2=O)c(OC)c1` it was 23%; in that of `CCOC(=O)c1ccc(NC(=O)CCSCCc2ccccn2)cc1`, 0.702%. As for `O=C(OC(C(=O)NC1CCCC1)c1ccccn1)c1cccs1` (stereo not drawn), the “hERG current change (%, negative = inhibition) at 10uM” value is reported as -3.4%.

Turning to `CC(Oc1ccc2c3c(c(=O)oc2c1)CCC3)C(=O)NC1CCN(Cc2ccccc2)CC1` (stereo not drawn), the “hERG current change (%, negative = inhibition) at 10uM” value is recorded as -47.9%.

In the case of `COc1ccc(CNC(=O)C2=CC(c3ccc(OC)c(OC)c3)=NS(=O)(=O)N2C)cc1`, the “hERG current change (%, negative = inhibition) at 10uM” value came to -21.8%. `CC(C)c1ccc(/C=C2\SC(N3CCCC3)=NC2=O)cc1`: the “hERG current change (%, negative = inhibition) at 10uM” value is -37.1%.

With `Cc1[nH]c2c(C(=O)N3CCCC(CCC(=O)NCc4ccccc4F)C3)cccc2c1C` (stereo not drawn), the “hERG current change (%, negative = inhibition) at 10uM” value is 3.39%. Take `O=C(CSc1nc2ncc(Br)cc2[nH]1)c1ccc([N+](=O)[O-])cc1`: the “hERG current change (%, negative = inhibition) at 10uM” value was -66.9%.

Consider `Cn1c(SCCCC(=O)c2ccc(Br)cc2)nnc1-c1ccncc1`, for which the “hERG current change (%, negative = inhibition) at 10uM” value is given as -70.2%. Regarding `CCOC(=O)N1CCN(C(=O)C(C)N(c2ccccc2)S(C)(=O)=O)CC1` (stereo not drawn), the “hERG current change (%, negative = inhibition) at 10uM” value was 25.1%. For the compound `C=CCN1C=C2C(=O)C(C)(OC(=O)CCc3ccccc3)C(=O)C=C2C=C1c1ccc(C#N)cc1` (stereo not drawn), the “hERG current change (%, negative = inhibition) at 10uM” value is -28.8%. For the compound `CCCOC(=O)c1ccc(Oc2c(-c3ccc(O)cc3O)n[nH]c2C)cc1`, the “hERG current change (%, negative = inhibition) at 10uM” value was -2.68%.

In the case of `CCOc1cc(CNc2ccc(N(C)C)cc2)cc(Br)c1OCC(=O)NC(C)(C)C`, the “hERG current change (%, negative = inhibition) at 10uM” value is on record as -17%. Then `Cc1csc(NC(=O)c2sccc2C)n1`, with 12.7%; and `O=C(Nc1ccc(F)c(Cl)c1)C1CCCN(C2=NS(=O)(=O)c3ccccc32)C1` (stereo not drawn), with -63%. As for `COc1ccccc1CNC(=O)c1cnccn1`, the “hERG current change (%, negative = inhibition) at 10uM” value stood at 0.0654%. Then `CCOc1ccc(OCCCC(=O)N(CC)CC(=O)Nc2c(F)cccc2F)cc1`, with -5.99%; and `CC12COC3(C(=O)Nc4ccc([N+](=O)[O-])cc4)CC1CCC32C` (stereo not drawn), with -32.1%; and `COc1ccccc1N1CCN(S(=O)(=O)Cc2ccccc2Cl)CC1`, with -2.74%.

Regarding `Cc1nnc(N2CCC(C(=O)N3CCCCCC3)CC2)c2nn(-c3ccc(Cl)cc3)c(C)c12`, the “hERG current change (%, negative = inhibition) at 10uM” value was -65.2%. Take `COc1ccc(NC(=O)CN(C)C(=O)c2ccc(N3CCCCC3)c([N+](=O)[O-])c2)cc1`: the “hERG current change (%, negative = inhibition) at 10uM” value is -76.8%. As for `O=C(c1cccc(Cl)c1)N1CCC(N2CCC(C(=O)N3CCCC3)CC2)CC1`, the “hERG current change (%, negative = inhibition) at 10uM” value is reported as -49.1%. Turning to `O=C(Nc1ccc(N2CCN(C(=O)c3cccs3)CC2)cc1)c1ccc([N+](=O)[O-])o1`, the “hERG current change (%, negative = inhibition) at 10uM” value is reported as -25.5%. In the case of `COc1ccc(N/C=C2\CCc3ccccc3C2=O)cc1` it was 0.787%; in that of `O=C(O)CNC(=S)N(Cc1ccccc1F)C1CCCCC1`, 0.581%; in that of `CCOC(=O)C1=NN(C(=O)c2ccccc2)C(O)(c2ccc(C)cc2)C1` (stereo not drawn), -17.2%. On to `C/C(=N\OCC(=O)NC12CC3CC(CC(C3)C1)C2)c1cc2ccccc2o1`, for which the “hERG current change (%, negative = inhibition) at 10uM” value is 5.38%.

As for `CC(=O)c1ccc(Nc2cc(C)nc3ccc(C)cc23)cc1`, the “hERG current change (%, negative = inhibition) at 10uM” value is given as -74.5%. For `Cc1ccnc(SCc2cn3c(C)cc(C)nc3n2)n1`, the “hERG current change (%, negative = inhibition) at 10uM” value was found to be -3.93%. On to `CCC1c2ccc(C)n2CCN1C(=O)Nc1ccccc1OC` (stereo not drawn), for which the “hERG current change (%, negative = inhibition) at 10uM” value was 9.92%. In the case of `Cc1cccc(NC(=S)N(CCc2ccncc2)C(C)C)c1C` it was -8.61%; in that of `CCN(CC)S(=O)(=O)c1ccc(OC)c(NC(=O)c2ccc(OC)c([N+](=O)[O-])c2)c1`, -24.4%. Then `COc1nnc(-c2ccc(C)c(S(=O)(=O)N(C)C)c2)c2ccccc12`, with -77.6%. Then `CCN(CC(=O)NCc1cccs1)C(=O)c1ccc(S(=O)(=O)N(CC)c2ccccc2)cc1`, with -61.4%. With `Oc1ccc(-c2ccccc2)cc1CN1CCCCCC1`, the “hERG current change (%, negative = inhibition) at 10uM” value is on record as -52.1%. In the case of `Cc1ccc2c(C(=O)CN3CCC(C(N)=O)CC3)c(C)[nH]c2c1`, the “hERG current change (%, negative = inhibition) at 10uM” value amounted to 5.21%. Then `COc1ccc(SC[C@H](Cc2ccccc2)N2CC[C@@H](C(C)(C)C)CCC2=O)cc1`, with 9.92%. As to `Clc1ccc(Cl)c(OCCCCNCc2ccccc2)c1.O=C(O)C(=O)O`, the “hERG current change (%, negative = inhibition) at 10uM” value is -71.5%. Consider `CC1CCCCN1C(=S)NC(=O)c1cc(Br)ccc1Cl` (stereo not drawn), for which the “hERG current change (%, negative = inhibition) at 10uM” value was 4.09%. In the case of `Cc1cc(C)n(CC(=O)N2CCCC(N3CCN(c4ccc(F)cc4)CC3)C2)n1` (stereo not drawn) it was -18.1%; in that of `COc1cccc(NC(=S)N(CCN2CCCCC2)Cc2ccco2)c1`, -43.9%; in that of `COc1ccc(C2/C=C\CN(CC3CC3)CC(=O)N2Cc2ccc(F)cc2)cc1` (stereo not drawn), -21%. On to `O=C(CSCc1ccc(Cl)cc1)Nc1nccs1`, for which the “hERG current change (%, negative = inhibition) at 10uM” value is 6.08%. In the case of `COc1ccc(C(=O)Nn2cnc3ccccc3c2=O)cc1[N+](=O)[O-]` it was -4.64%. For `CN(C)S(=O)(=O)c1ccc(Cl)c(NC(=O)CSc2nc3c(cc2C#N)C(=O)CC(C)(C)C3)c1`, the “hERG current change (%, negative = inhibition) at 10uM” value is on record as -65.3%.

As to `Cc1cccc(NC(=O)C2CCCN(c3ncnc4c3nc3n4CCCCC3)C2)n1` (stereo not drawn), the “hERG current change (%, negative = inhibition) at 10uM” value is listed as -54.2%.

For `COc1cc2c(cc1OC)CN(c1ccc([N+](=O)[O-])cc1Cl)CC2`, the “hERG current change (%, negative = inhibition) at 10uM” value is listed as -41%. For the compound `Cn1c(N2CCN(C(=O)Nc3ccc(F)cc3)CC2)nc2ccccc21`, the “hERG current change (%, negative = inhibition) at 10uM” value is recorded as -55.8%. `Cc1ccc(CNC(=O)CN2CCN(c3ccc(F)cc3)CC2)cc1`: the “hERG current change (%, negative = inhibition) at 10uM” value is reported as -50.8%. In the case of `COc1nccnc1NS(=O)(=O)c1ccc(NCc2ccccc2O)cc1` it was 7.4%; in that of `COc1ccc(N2CCN(CCNC(=O)Nc3cc(Cl)ccc3OC)CC2)cc1`, 3.23%; in that of `CCOc1ccc(-c2c(C)n([O-])c3c([n+]2=O)CCCC3)cc1`, -1.2%. `COc1cc(C(=O)N2CCN(CCCc3ccccc3)CC2)cc(OC)c1OC`: the “hERG current change (%, negative = inhibition) at 10uM” value is on record as -9.98%. Then `O=C(C1CCN(c2nnc(-n3cccc3)s2)CC1)N1CCc2ccccc2C1`, with -60.3%; and `CCOC(=O)C1CCCN(C(=O)c2ccc([N+](=O)[O-])cc2)C1` (stereo not drawn), with -14.4%; and `CCC(C)NC(=O)CN(c1ccc(Cl)c(Cl)c1)S(C)(=O)=O` (stereo not drawn), with 3.62%. Then `CCC1CCCCN1CC(O)COCc1cccc(OC)c1` (stereo not drawn), with 3.15%.

Take `O=S(=O)(c1ccc(S(=O)(=O)n2cnc3ccccc32)cc1)N1CCCCCC1`: the “hERG current change (%, negative = inhibition) at 10uM” value is given as 3.15%. As for `N#CC1(NC(=O)COC(=O)c2cc([N+](=O)[O-])ccc2N2CCCC2)CCCCC1`, the “hERG current change (%, negative = inhibition) at 10uM” value is given as -29.8%. As to `C/C=C(\C)C(=O)NCCN1C2=NC[C@@H](Cc3ccccc3)N2C[C@@H]1Cc1ccc(OC)cc1`, the “hERG current change (%, negative = inhibition) at 10uM” value was -60.3%. Then `CCCCCCCNC(=O)C1(CC2CC(c3cccc(Br)c3)=NO2)CCNCC1` (stereo not drawn), with -70.3%; and `O=C(c1cn(Cc2ccccc2)nc1-c1cccnc1)N1CCN(Cc2ccccc2)CC1`, with -33.5%; and `CCCCCSc1cc(O)c(C(CNC)C(C)C)cc1OC.O=C(O)/C=C\C(=O)O` (stereo not drawn), with -12.9%. Then `Cc1ccccc1C(=O)N1CCC(C(=O)Nc2nc3ccc(F)cc3s2)CC1`, with -42.8%; and `C=CCn1c(SCC(=O)Nc2cc(C)nn2-c2ccccc2)nnc1C1CCCCC1`, with -14.1%. Then `O=C(CNc1cccc(S(=O)(=O)N2CCCC2)c1)Nc1ccc(C(F)(F)F)cc1`, with 15.1%.

As to `CC(=O)Oc1ccc2nc(-c3ccc(Br)o3)oc(=O)c2c1`, the “hERG current change (%, negative = inhibition) at 10uM” value is 21.5%. As to `N#Cc1c(NC(=O)c2nc3ncccn3n2)sc2c1CCCCC2`, the “hERG current change (%, negative = inhibition) at 10uM” value is 2.44%. Consider `Cc1ccc(NC(=S)N(CCCN2CCOCC2)Cc2ccco2)cc1C`, for which the “hERG current change (%, negative = inhibition) at 10uM” value is -31.9%. Then `COc1ccc(-c2csc(NC(=O)c3c(OC)cccc3OC)n2)cc1`, with 7.77%; and `CCOC(=O)CC(=O)Nc1ccc(Br)cc1C(=O)O`, with -11.3%; and `O=C(c1cc(COc2c(F)cccc2F)on1)N1CCCCCC1`, with 4.46%.

Turning to `O=C(Cn1nc(-c2cccc(Cl)c2)ccc1=O)Nc1ccccc1Br`, the “hERG current change (%, negative = inhibition) at 10uM” value turned out to be 10.7%.

Consider `COc1ccc(NS(=O)(=O)c2cc3c4c(c2)C(C)C(=O)N4CCC3)cc1` (stereo not drawn), for which the “hERG current change (%, negative = inhibition) at 10uM” value came out at 10.3%. Then `CC(C)Cc1ccc(CN2CCCC(NC(=O)c3ccnn3C)C2)cc1` (stereo not drawn), with -68.7%; and `CN(CC(=O)Nc1ccc(S(=O)(=O)N2CCCC2)cc1)Cc1ccc(Cl)c(Cl)c1`, with 0.187%; and `O=C(NCCNC(=O)c1ccccc1Br)c1ccccc1Br`, with 8.51%.
